This is a sample that favours compounds with a hit; in the whole collection about 2.4% have one here.
ADAM17 inh – ADAM17 inhibition, QFRET primary screen. 370,000 tested, 0.83% active. P78536. inhibition, % at 6.95 µM. recombinant ADAM17, EDANS/DABCYL FRET peptide cleavage;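 active = inhibition above the mean of compounds lying between control limits plus 3 SD, set per campaign, cut at about 8.5% in these data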;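 also: 0% = DMSO-only wells as the low control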
Target sequence (P78536 215-824 limits assumed): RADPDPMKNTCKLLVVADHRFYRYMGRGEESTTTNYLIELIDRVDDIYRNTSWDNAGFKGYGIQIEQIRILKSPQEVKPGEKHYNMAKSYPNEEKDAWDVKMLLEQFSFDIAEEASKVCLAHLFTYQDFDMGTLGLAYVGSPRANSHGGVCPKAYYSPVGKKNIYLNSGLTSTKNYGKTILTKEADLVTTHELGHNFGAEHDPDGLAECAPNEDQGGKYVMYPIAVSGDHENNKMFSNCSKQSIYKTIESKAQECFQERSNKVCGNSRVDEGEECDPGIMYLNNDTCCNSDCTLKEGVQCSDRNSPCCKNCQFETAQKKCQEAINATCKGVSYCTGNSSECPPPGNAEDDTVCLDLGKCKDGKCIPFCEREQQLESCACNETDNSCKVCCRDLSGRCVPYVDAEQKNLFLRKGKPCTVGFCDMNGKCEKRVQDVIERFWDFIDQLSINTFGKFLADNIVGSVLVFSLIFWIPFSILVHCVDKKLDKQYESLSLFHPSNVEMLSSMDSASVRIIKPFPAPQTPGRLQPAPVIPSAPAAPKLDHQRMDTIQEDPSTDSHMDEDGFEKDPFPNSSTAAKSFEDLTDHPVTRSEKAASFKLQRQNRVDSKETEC
APOBEC3A inh – inhibitors of human APOBEC3A DNA deaminase; inhibition, % at 20 µM; recombinant A3A, FAM/TAMRA ssDNA deamination fluorescence; P31941; 330,000 tested, 0.41% active;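 active = at least 40% inhibition at 20 µM here, with at most 30% in a related deaminase screen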;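 also: plate controls were A3A with DMSO for no effect and wells lacking A3A enzyme for full effect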
ADAM10 inh – inhibits human ADAM10; recombinant ADAM10, EDANS/DABCYL FRET peptide cleavage, 3 h; AID 720582; O14672; 370,000 tested, 0.62% active; inhibition, % at 7 µM;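 active = inhibition above a per-campaign cutoff equal to the mean of compounds falling between control-based bounds plus 3 SD, cut at about 20% in these data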;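 also: 0% = DMSO wells while the 100% control is not disclosed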
CendR NRP1 mod – modulators of CendR peptide binding to human neuropilin-1; O14786; FAM-RPARPAR peptide binding to NRP-1, fluorescence polarization; inhibition, % at 25 µM; 360,000 tested, 0.85% active;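 active = inhibition or corrected inhibition above about 18%, plus a signal ratio from 0.5 to 1.5, limit read from the data, passing the limit was not always enough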
A3G deaminase – APOBEC3G (human) deaminase inhibition; Q9HC16; recombinant A3G, ssDNA deamination FAM/TAMRA fluorescence; inhibition, % at 20 µM; 330,000 tested, 0.28% active;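 active = inhibition of at least 40% at 20 µM, with no more than 30% in the related APOBEC3A deaminase screen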;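 also: plate controls were DMSO wells with A3G for no effect and wells lacking A3G enzyme for full effect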
Active calls of the source: *; i = inactive; x = no result shown.

SMILES	ADAM17 inh	APOBEC3A inh	ADAM10 inh	CendR NRP1 mod	A3G deaminase
CC1(c2nnc(-c3ccc(F)cc3)o2)CC(c2c(Cl)cccc2Cl)=NO1 (stereo not given)	-1.7	0.8	3.1	29.4*	12.6
O=C1N2Cc3ccccc3C2CS(=O)(=O)N1C1CCCC1 (stereo not given)	-3.9	x	-9.6	x	x
Cc1ccc(NC(=O)N2CCC(N(C)CCC(C)C)CC2)cc1F	1.7	x	-4.8	x	x
COc1cccc(CNC(=O)Cn2c(-c3ccccc3)cc(C(C)=O)c2C)c1OC	5.9	x	4.7	x	x
COC(=O)C1=C(C)N(CC2CC2)C(=NCc2cccc(C(F)(F)F)c2)N[C@H]1c1ccccc1	x	37.8	x	-84.1	19.4
CC(Oc1cccc(Cl)c1)C(=O)Nc1ccccc1N1CCCCC1 (stereo not given)	-4.5	-1.5	-2.8	27.8*	-6.5
Cn1c(=O)c2[nH]c(-c3ccccc3)c(O)c2n(C)c1=O	-5.4	0.1	-20.2	36.4*	-4.9
COC(=O)c1ccc(N/C=C\C(=O)c2ccc3c(c2)OCO3)cc1	-0.6	0.5	3.2	21.7*	-0.1
O=C(NC(Cc1ccccc1)C(=O)N1CCCCCC1)c1ccccc1 (stereo not given)	1.8	5.2	9.3	12.0	7.7
C[C@H](NC(=O)c1[nH]cnc1C(=O)Nc1ccc(Cl)cc1)c1ccccc1	6.9	-1.0	15.9	37.0*	-6.9
C[C@@H](NC(=O)c1[nH]cnc1C(=O)Nc1cccc(Cl)c1)c1ccccc1	-0.9	-4.0	-2.7	26.5*	-9.1
Cc1cc(NC(=O)COC(=O)c2ccc(OC(F)(F)F)cc2)no1	-3.8	-4.6	-14.3	2.9	-5.7
O=C(O)c1ccc(Cl)c2c1C1C=CCC1C(c1ccccn1)N2 (stereo not given)	x	91.4	x	x	76.7
Nn1c(SCC(=O)Nc2ccc(C(=O)O)cc2)nnc1-c1ccco1	0.1	x	-4.1	x	x
CC(C)CC(NC(=O)OCc1ccccc1)C(=O)NCC(=O)NCC(=O)OCc1ccccc1 (stereo not given)	0.3	x	4.1	x	x
COCCN(C(=S)Nc1ccccc1C)C(C)c1cccs1 (stereo not given)	1.4	-1.8	4.8	26.4*	-11.3
COc1ccc(OC)c(S(=O)(=O)N2CCCCC2C(=O)N2CCCN(C)CC2)c1 (stereo not given)	1.6	x	3.9	x	x
CC(=O)NC(CC(=O)Nc1ccc(S(=O)(=O)N2CCCC2)cc1)c1ccccc1 (stereo not given)	0.3	3.1	3.5	4.8	3.2
CC(C)(C)OC(=O)[C@H](Cc1ccccc1)NC(=O)c1[nH]cnc1C(=O)Nc1cccc(Cl)c1	0.2	0.8	-1.1	23.3*	-2.6
Cc1cc(NS(=O)(=O)c2ccc(NC(=O)CSc3nnc(-c4ccncc4)n3Cc3ccco3)cc2)nc(C)n1	-4.5	x	-8.7	x	x
Cc1cc(NC(=O)COC(=O)c2ccc(C)c(C)c2)no1	-4.0	2.0	0.4	26.4*	0.7
COc1ccccc1CNC(=O)N(CCc1c(C)[nH]c2ccccc12)Cc1cccs1	5.1	x	-2.5	x	x
CC(C)C(NC(=O)[C@H](Cc1ccc(O)cc1)NC(=O)OC(C)(C)C)P(=O)(O)OC(Cc1ccccc1)C(=O)O (stereo not given in full)	-5.6	x	-5.4	x	x
O=C(NC(Nc1nc2ccc([N+](=O)[O-])cc2s1)(C(F)(F)F)C(F)(F)F)c1cccnc1	8.6	-5.9	17.9	-32.1	0.4
CCCS(=O)(=O)N1CCC(C(=O)NC2CCCC(C)C2C)CC1 (stereo not given)	-1.4	4.0	-4.7	25.9*	6.4
SMILES	ADAM17 inh	APOBEC3A inh	ADAM10 inh	CendR NRP1 mod	A3G deaminase
COc1ccc(NC(=O)Nc2ccc3c(c2)CC(=O)N([C@H](C)CO)C[C@@H](C)[C@H](CN(C)C(=O)Nc2ccccc2)O3)cc1	4.4	-3.7	3.5	2.2	-8.7
CCN1CCN(C(=O)c2ccc(COc3cccc(Cl)c3)o2)CC1	-3.4	0.7	6.7	10.5	-5.3
Cn1c(CCN2CCCC2)nc2cc(NC(=O)COc3ccc(Cl)cc3)ccc21	-18.0	x	-67.6	18.9*	x
Cc1nn(CC(=O)NC2C(=O)N3C(C(=O)O)=C(CSc4nnnn4C)CSC23)cc1Br (stereo not given)	-6.5	16.3	-7.0	0.1	-2.4
CC(C)Cn1c(CN2C(=O)c3ccccc3C2=O)nc2ccccc2c1=O	-4.7	0.3	2.7	7.8	-1.7
CC(C)(C)NC(=O)C12CC3CC(CC(Cl)(C3)C1)C2	-0.9	-3.6	3.2	22.3*	-4.6
CCN1C(=O)[C@H]2[C@@H](c3ccc(-c4ccc(F)cc4)c(OC)c3)N3CCCC[C@@]3(C(=O)OC)[C@H]2C1=O	8.6*	-1.4	7.3	21.3	2.1
Cc1[nH]n(-c2ccccc2)c(=S)c1C=Nc1cccc([N+](=O)[O-])c1	-5.5	-3.7	0.8	24.5*	8.5
Nc1ccc(C(=O)Nc2ccc(Nc3ccncc3)cc2)c([N+](=O)[O-])c1	-8.0	x	-3.6	26.7*	x
CC(=O)Nc1ccc(C(=O)Nc2cccc(S(=O)(=O)N(C)c3ccccc3)c2)cc1	2.7	-3.3	6.0	26.0*	-5.1
CC(=O)C[C@H](O)CC(=O)[C@H]1OC(=O)[C@H](C)C/C=C\Cc2ccccc21	-2.0	5.3	3.1	24.6*	-0.1
COc1cc(C(=O)NCCCNC(=O)c2cc(OC)c(OC)c(OC)c2)cc(OC)c1OC	-5.3	0.3	0.5	17.5	-0.8
C/C(=N\NC(=O)c1ccccc1C)c1cccnc1	-5.5	-6.9	-0.9	7.0	-5.3
O=C1NC[C@@H](c2ccccc2)OC(=O)[C@@H](Cc2ccc(F)cc2)CC/C=C/C[C@@H]1CC(=O)N(CCO)Cc1ccccc1	4.1	-0.5	6.3	30.8*	-7.0
C[C@H]1CN(S(=O)(=O)C(C)(C)C)[C@H](CCO)/C1=C\CCO	3.0	x	-1.6	x	x
COc1ccc(CN(CCCN2CCOCC2)C(=O)Nc2cccc(Cl)c2)cc1OC	-5.2	-0.8	0.5	26.7*	-0.3
CC1CC(C)CN(CCOCCSc2ccccc2)C1 (stereo not given)	0.1	1.0	-2.9	-0.1	-0.2
CCOC(=O)[C@@H]1CSCCS(=O)(=O)N1C(=O)[C@H](CCSC)NC(=O)OC(C)(C)C	-4.1	x	-5.3	x	x
O=C(COc1ccccc1)NCCSCc1ccc(Cl)cc1	8.6*	-3.9	0.2	5.8	-6.0
CC1(C)CC(N2CCN(Cc3ccccc3)CC2)=CC(=[N+]2CCCCC2)C1	0.0	32.2	8.3	19.1	14.9

Screens from PubChem BioAssay.
